Reference: publication PMC5540273 (PLoS ONE, 2017)

Test system: NDR2
Details: concentration: 1 μM, replicates: in singlicate; n = 1
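Also: KINOMEscan kinase panel screen.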

Compared with O=C(O)C(F)(F)F.O=C(O)C(F)(F)F.O=c1[nH]ccc2nc(N[C@@H]3CCCNC3)nc(Nc3ccc(S(=O)(=O)N4CCOCC4)cc3)c12 [GSK2177277], CNC(=O)c1ccccc1Nc1nc(Nc2ccc(N3CCOCC3)cc2)ncc1Cl.Cl [GSK1576028] is higher in “%Inh” value: 74% for the first, 91.3% for the second.

COc1cc(Nc2nccc(N3CCC(NC(=O)c4cc5ccccc5s4)C3)n2)cc(OC)c1OC (centres unmarked) [GSK1379760] and COc1cc(Nc2nccc(-c3c(-c4cccc(NC(=O)c5c(F)cccc5F)c4)nn4ccccc34)n2)cc(OC)c1OC [GSK323521] are the same in “%Inh” value: 0% for the first, 0% for the second.

Compared with CN1CCN(Cc2cccc(-c3ccc4c(Nc5ccc(Oc6ccccc6)cc5)ccnc4c3)c2)CC1 [GW578342], Fc1ccc(-c2ncn(C3CCNCC3)c2-c2ccnc(Oc3ccc(-c4ccccc4)cc3)n2)cc1 [SB-245391] is lower in “%Inh” value: 25% for the first, 13% for the second.

Cc1ccc(S(=O)(=O)Nc2ccc(Nc3nccc(Nc4cccc5[nH]ncc45)n3)cc2)cc1 [GSK581271] and Cl.NC(=O)c1cccc(Nc2nccc(Nc3ccc(Oc4c(Cl)cccc4Cl)c(Cl)c3)n2)c1 [GW659009] are the same in “%Inh” value: 0% for the first, 0% for the second.

Going from COC(=O)Nc1nc2ccc(Oc3ccc(NC(=O)Nc4cc(C(F)(F)F)ccc4F)cc3)cc2n1C.Cl [GW692089] to Cn1cc(-c2ccc3c(c2)CCN3C(=O)Cc2cccc(F)c2)c2c(N)ncnc21 [GSK2603358], the “%Inh” value falls from 45% to 7%.

In the case of O=C(Nc1n[nH]c2nc(-c3ccc(O)cc3)ccc12)C1CC1 [SB-710363], the “%Inh” value is reported as 4%.
